Measurements published in PubChem BioAssay AID588778 (Southern Research Institute, 2011).
Among all 10,000 compounds or so, fewer than 10 were called active. The rule behind the calls is not given here. Not all results are given here.

Experiment: Vibrio cholerae motility inhibitors, OD read-out (AID 588778)
Settings: stronger effect = higher value
[1] = measured here: bacterial viability at 10 ug/mL

O=C(Nc1cnccn1)c1cccs1
inhibition (concentration not given here): 20.3% (inactive) | inhibition [1]: 10.6%

CCOC(=O)N1CCN(C(=O)c2ccc(C#CC3(O)CCCCC3)cc2)CC1
inhibition (concentration not given here): -17.2% (inactive) | inhibition [1]: -5.67%

CC(C)N=C(NS(=O)(=O)c1ccccc1)c1ccccc1
inhibition (concentration not given here): -3.11% (inactive) | inhibition [1]: -1.85%

Cc1nc(NC(=O)c2c(F)c(F)c(F)c(F)c2F)ccc1I
inhibition (concentration not given here): 13% (inactive) | inhibition [1]: 0.675%

COc1ccc2[nH]cc(CCNS(=O)(=O)Cc3ccccc3)c2c1
inhibition (concentration not given here): 8.63% (inactive) | inhibition [1]: 0.04%

O=C(NC(=S)NCc1ccccc1)C1CC1
inhibition (concentration not given here): 12.4% (inactive) | inhibition [1]: 5.74%

CC(NC(=O)c1ccco1)c1ccc(I)cc1 (stereo unspecified)
inhibition (concentration not given here): 15.8% (inactive) | inhibition [1]: 23.3%

CSc1cccc(NC(=O)Cn2c(C)c(C=O)c3ccccc32)c1
inhibition (concentration not given here): 20.7% (inactive) | inhibition [1]: 5.17%

CC(C)(C)OC(=O)NNC(=O)Nc1ccccc1C(F)(F)F
inhibition (concentration not given here): 15.3% (inactive) | inhibition [1]: 31.8%

O=C(O)c1ccc(NC(=O)c2ccc(Cl)cc2)c(NC(=O)c2ccc(Cl)cc2)c1
inhibition (concentration not given here): -7.79% (inactive) | inhibition [1]: -2.21%

N#Cc1cc2c(nc1SCC1(O)CCCc3ccccc31)CCCC2 (stereo unspecified)
inhibition (concentration not given here): 8.28% (inactive) | inhibition [1]: -3.11%

COc1ccc(-c2csc3ncnc(Oc4cccc5cccnc45)c23)cc1
inhibition (concentration not given here): -32.6% (inactive) | inhibition [1]: -9.37%

COc1cccc2cc(C(=O)Nc3scc(-c4ccc(F)cc4)c3C(=O)OC(C)C)c(=O)oc12
inhibition (concentration not given here): -22.6% (inactive) | inhibition [1]: -8.21%

O=[N+]([O-])c1cccc(CN2CCC(N3CCCC3)CC2)c1
inhibition (concentration not given here): -18.4% (inactive) | inhibition [1]: -10.2%

NC(=O)C1(N2CCCCC2)CCN(C(=O)CSc2nc3ccccc3o2)CC1
inhibition (concentration not given here): 4.33% (inactive) | inhibition [1]: -1.26%

CCN(CC#CCCOC(C)=O)c1ccccc1
inhibition (concentration not given here): -9.42% (inactive) | inhibition [1]: -8.17%

O=C(NC(=S)Nc1ccc(Cl)cc1C(F)(F)F)c1ccccc1I
inhibition (concentration not given here): -7.41% (inactive) | inhibition [1]: -8.11%

COc1cc(C=O)ccc1OC(=O)c1nsc(Cl)c1Cl
inhibition (concentration not given here): 2.31% (inactive) | inhibition [1]: 2.66%

O=C(NCCSc1ccc(Cl)cc1)Nc1ccccc1
inhibition (concentration not given here): 52.1% (inactive) | inhibition [1]: 14.4%

Cc1ccc(F)c(NC(=O)CN2C(=O)CSc3ccccc32)c1
inhibition (concentration not given here): 16.3% (inactive) | inhibition [1]: 13.8%

CCCCCOc1ccc(NC(=O)C(=O)NCCN2CCOCC2)cc1
inhibition (concentration not given here): -4.07% (inactive) | inhibition [1]: -7.64%

COc1ccc(C(=O)N(Cc2ccc(C)o2)C2CCS(=O)(=O)C2)cc1Cl (stereo unspecified)
inhibition (concentration not given here): 1.9% (inactive) | inhibition [1]: 1.08%

Cc1nnc(SCC(=O)Nc2ccc(Cl)cn2)s1
inhibition (concentration not given here): -2.25% (inactive) | inhibition [1]: -0.63%

Cc1ccc(S(=O)(=O)Nc2ccc(C(=O)Nc3nccs3)cc2)cc1
inhibition (concentration not given here): 4.81% (inactive) | inhibition [1]: -2.49%

Cn1cnnc1SCC(=O)Nc1ccccn1
inhibition (concentration not given here): 9.88% (inactive) | inhibition [1]: 31.7%

Clc1ccc(Cc2nc(-c3cccnc3)no2)cc1
inhibition (concentration not given here): 5.04% (inactive) | inhibition [1]: 0.075%

CCOc1cc2c(cc1OCC)C(c1ccc(OC)c(OC)c1)N(c1ccc(C(=O)O)cc1)C(=O)C2 (stereo unspecified)
inhibition (concentration not given here): -8.01% (inactive) | inhibition [1]: -1.54%

COc1ccc(Br)cc1CNCc1cccs1
inhibition (concentration not given here): 84.4% (inactive) | inhibition [1]: 24.4%

C=CCn1c2ccccc2c2nnc(SCC(=O)Nc3cc(C)on3)nc21
inhibition (concentration not given here): -1.67% (inactive) | inhibition [1]: -8.05%

CC1=C(C(=O)Nc2nc3ccccc3s2)C(c2ccc(F)cc2)C2=C(CCCC2=O)N1 (stereo unspecified)
inhibition (concentration not given here): -5.34% (inactive) | inhibition [1]: 0.795%

CC(C)(NO)C(=O)c1ccc(Cl)cc1
inhibition (concentration not given here): 1.66% (inactive) | inhibition [1]: -5.03%

CC12CCC(C(=O)NCc3ccccc3Cl)(CC1=O)C2(C)C (stereo unspecified)
inhibition (concentration not given here): 7.42% (inactive) | inhibition [1]: -6.53%

Cc1cc(NC(=O)COc2cc(C)c(Cl)c(C)c2)no1
inhibition (concentration not given here): 3.92% (inactive) | inhibition [1]: -7.52%

CCOc1ccc2ccccc2c1C(=O)NCc1cccs1
inhibition (concentration not given here): 17.9% (inactive) | inhibition [1]: 2.9%

O=C(CC1(c2ccc(Cl)cc2)C(=O)c2ccccc2C1=O)N1CCCCC1
inhibition (concentration not given here): 16% (inactive) | inhibition [1]: -0.9%

Cc1occc1C(=O)Nc1cc(=O)n(C)c(=O)n1C
inhibition (concentration not given here): 3.62% (inactive) | inhibition [1]: -1.31%

Cc1c(C(=O)c2ccccc2)c(=O)n(C)c(=O)n1C
inhibition (concentration not given here): -8.62% (inactive) | inhibition [1]: 1.24%

COc1ccc(OC)c(NC(=O)Cn2c(C)ccc2C)c1
inhibition (concentration not given here): 5.31% (inactive) | inhibition [1]: 2.44%

CC12CCC(C(=O)Nc3ccc(SC(F)F)cc3)(CC1=O)C2(C)C (stereo unspecified)
inhibition (concentration not given here): 7.67% (inactive) | inhibition [1]: 34.3%

S=C(NCc1ccc(Cl)cc1)N1CCC2(CC1)OCCO2
inhibition (concentration not given here): -10.1% (inactive) | inhibition [1]: -3.96%

OCCNC(=S)NC1CCCCC1
inhibition (concentration not given here): -10.2% (inactive) | inhibition [1]: -4.3%

OCCNC/C=C/c1c(F)c(F)c(F)c(F)c1F
inhibition (concentration not given here): 8.12% (inactive) | inhibition [1]: 1.91%

O=C(c1ccc(Sc2nnc(Cc3ccccc3)n2-c2ccccc2)c([N+](=O)[O-])c1)N1CCCC1
inhibition (concentration not given here): -6.85% (inactive) | inhibition [1]: 7.99%

COc1ccc(NC(=S)Nc2ccccc2OC(F)F)cc1OC
inhibition (concentration not given here): -38% (inactive) | inhibition [1]: -5%

Cc1ccc(OCc2nnc(SCC(=O)N3CCc4ccccc43)n2N)cc1C
inhibition (concentration not given here): -18.2% (inactive) | inhibition [1]: -12.3%

C=C1C2(C(=O)Nc3nc4ccc(Br)cc4s3)CCC(C2)C1(C)C (stereo unspecified)
inhibition (concentration not given here): -2.38% (inactive) | inhibition [1]: -1.19%

Cc1cc(Cl)c(OCCOCCn2cnc3ccccc3c2=O)c(Br)c1
inhibition (concentration not given here): 4.18% (inactive) | inhibition [1]: -5.62%

Cc1c(N2C(=O)C3C4C=CC(C5CC45)C3C2=O)c(=O)n(-c2ccccc2)n1C (stereo unspecified)
inhibition (concentration not given here): -7.28% (inactive) | inhibition [1]: -4.46%

COc1ccc(NC(=S)N2CCCC2C(=O)N2CCCC2)cc1 (stereo unspecified)
inhibition (concentration not given here): 41.3% (inactive) | inhibition [1]: 7.73%

CN(C)C(=O)c1ccccc1C(=O)N(C)C
inhibition (concentration not given here): -3.26% (inactive) | inhibition [1]: 34.3%

C[C@@H](NC(=O)C1CCN(Cc2cccc(Cl)c2)CC1)c1ccccc1
inhibition (concentration not given here): 19.5% (inactive) | inhibition [1]: 5.13%

Cc1cccc(C(=O)Nc2ccc(I)cc2C(=O)N2CCCC2)c1
inhibition (concentration not given here): -0.8% (inactive) | inhibition [1]: -1.35%

C=CCn1c(SCC(=O)Nc2c(C)cc(I)cc2C)nnc1-c1ccco1
inhibition (concentration not given here): 5% (inactive) | inhibition [1]: -2.52%

COc1cccc(-c2cc(C(F)(F)F)n3ncc(C(=O)OC(C)C)c3n2)c1
inhibition (concentration not given here): 14.1% (inactive) | inhibition [1]: 15.9%

Cc1cc(Br)c(NC(=O)CSc2ccc(Cl)cc2)cc1C
inhibition (concentration not given here): -1.15% (inactive) | inhibition [1]: 5.67%

COc1ccc(N(C)NC(=O)Cc2ccccc2)cc1
inhibition (concentration not given here): 16.7% (inactive) | inhibition [1]: 4.27%

O=C(CC(NCc1ccccn1)C(=O)O)Nc1ccc(Cl)cc1 (stereo unspecified)
inhibition (concentration not given here): 4.17% (inactive) | inhibition [1]: -9.2%

COCc1cc(CN2CCCCC2)c(O)c2ncccc12
inhibition (concentration not given here): 34% (inactive) | inhibition [1]: 5.26%

COc1cc(C(=O)Nc2nnc(-c3sccc3C)s2)cc(OC)c1OC
inhibition (concentration not given here): -3.78% (inactive) | inhibition [1]: -6.72%

OCC(CO)(CO)NCC(O)CN1c2ccccc2Sc2ccccc21 (stereo unspecified)
inhibition (concentration not given here): 3.65% (inactive) | inhibition [1]: -1.83%

c1cncc(Nc2nc(-c3cccs3)cs2)c1
inhibition (concentration not given here): 13.2% (inactive) | inhibition [1]: -2.87%

COc1ccc(Cl)cc1NC(=S)Nc1cccc(C)n1
inhibition (concentration not given here): -27.1% (inactive) | inhibition [1]: -16.2%

COc1ccc(C(=O)Nc2ncccc2O)cc1
inhibition (concentration not given here): 10.3% (inactive) | inhibition [1]: 2.51%

S=C(NCc1ccco1)NNC(=S)Nc1ccc(Cl)cc1
inhibition (concentration not given here): 13.3% (inactive) | inhibition [1]: 5.16%

CCCC(=O)c1ccc(N2CCN(C(=O)c3ccccc3Br)CC2)c(F)c1
inhibition (concentration not given here): 1.55% (inactive) | inhibition [1]: 4.06%

COC(=O)C1=CN(c2ccc(F)c(F)c2)C=C(C(=O)OC)C1c1cc(OC)ccc1OC
inhibition (concentration not given here): -1.54% (inactive) | inhibition [1]: -3.16%

Cc1sc(NCc2cc(Cl)ccc2O)nc1-c1ccc(F)cc1
inhibition (concentration not given here): 14% (inactive) | inhibition [1]: -2.93%

O=C(Oc1ccc(Cl)cc1Br)c1ccc(F)cc1
inhibition (concentration not given here): -4.46% (inactive) | inhibition [1]: -5.02%

COc1c(S(=O)(=O)N2CCCN(S(=O)(=O)c3ccc(Cl)c(Cl)c3OC)CC2)ccc(Cl)c1Cl
inhibition (concentration not given here): 8.96% (inactive) | inhibition [1]: 22.4%

COc1cc(NC(=O)CS)cc(OC)c1
inhibition (concentration not given here): -28.8% (inactive) | inhibition [1]: -11%

CC(CCc1ccccc1)NC(=O)c1cccnc1 (stereo unspecified)
inhibition (concentration not given here): 14.2% (inactive) | inhibition [1]: -1.57%

CCOc1ccc(-n2nc3ccc(NC(=S)NC(=O)CC)cc3n2)cc1
inhibition (concentration not given here): -22.2% (inactive) | inhibition [1]: -6.24%

CC1(C)CC(=O)C2=C(C1)NC(Nc1nc3ccccc3s1)=NC21C(=O)Nc2ccccc21 (stereo unspecified)
inhibition (concentration not given here): 5.23% (inactive) | inhibition [1]: -0.54%

O=C(CCC(=O)Nc1ccccc1Cl)NNC(=S)NCc1ccco1
inhibition (concentration not given here): 7.34% (inactive) | inhibition [1]: 30.6%

O=C(CCCOc1ccc(Cl)cc1Cl)N1CCN(Cc2ccc3c(c2)OCO3)CC1
inhibition (concentration not given here): 15.4% (inactive) | inhibition [1]: 5.35%

CCc1[nH]nc2c1C1(CN3CCC1CC3)C(C#N)=C(N)O2 (stereo unspecified)
inhibition (concentration not given here): -3.07% (inactive) | inhibition [1]: -0.3%

CCN1C(=O)Cc2cc(S(N)(=O)=O)ccc21
inhibition (concentration not given here): 13.3% (inactive) | inhibition [1]: 0.76%

O=C(NCCc1ccccc1)c1ccc(CNS(=O)(=O)c2cccc(Cl)c2)cc1
inhibition (concentration not given here): -4.41% (inactive) | inhibition [1]: -10.6%

Cc1ccc(NC(NC=O)C(Cl)(Cl)Cl)c(C)c1 (stereo unspecified)
inhibition (concentration not given here): 1.46% (inactive) | inhibition [1]: 2.8%

CCc1cc(C(=O)OC)c(NC(=O)c2cc(Br)cs2)s1
inhibition (concentration not given here): 6.03% (inactive) | inhibition [1]: 1.94%

Cc1cccc(C)c1N1CCN(C(=O)N2CCCCC2)CC1
inhibition (concentration not given here): 8.63% (inactive) | inhibition [1]: -4.82%

COc1ccc(-c2csc3ncnc(SCc4c(C)noc4C)c23)cc1
inhibition (concentration not given here): 24.7% (inactive) | inhibition [1]: 4.67%

Cc1cc2ccccc2n2c(SCC(=O)c3ccc4c(c3)OCCO4)nnc12
inhibition (concentration not given here): 0.44% (inactive) | inhibition [1]: -5.11%

O=C(c1cccs1)N1C(=O)c2cccc3c(S(=O)(=O)N4CCCC4)ccc1c23
inhibition (concentration not given here): 11.6% (inactive) | inhibition [1]: -0.47%

CCSc1nnc(NC(=O)c2csc3ccccc23)s1
inhibition (concentration not given here): -5.35% (inactive) | inhibition [1]: -4.62%

COc1cc(SC)ccc1C(=O)Nc1cccc(C(F)(F)F)c1
inhibition (concentration not given here): 0.295% (inactive) | inhibition [1]: -4.94%

CCOC(=O)c1nnc2ccnn2c1N
inhibition (concentration not given here): -20.5% (inactive) | inhibition [1]: -4.37%

Cc1csc(NC(=O)CSc2nc3c(c(C(F)(F)F)c2C#N)CCC3)n1
inhibition (concentration not given here): 4.09% (inactive) | inhibition [1]: 1.86%
